{
  "source": "the supplement of paper PMC12339681",
  "note": "Counter-ions that a name gives are not always drawn.",
  "data": [
    {"test_system": "PBMC-derived induced microglia-like cells (piMGLC)", "test": "synaptosome phagocytic index relative to DMSO control (fraction of DMSO); higher = more phagocytosis", "conditions": "concentration: 10 uM (2 uM for compounds listed in Table S2); pretreatment time: 24 h; assay time: 3 h", "values": [
      {"smiles": "CCc1nn(CCCN2CCN(c3cccc(Cl)c3)CC2)c(=O)n1CCOc1ccccc1", "note": "[Nefazodone_(hydrochloride)]", "synaptosome phagocytic index": 1.37},
      {"smiles": "NCc1c[nH]c(=S)n1[C@H]1CCc2c(F)cc(F)cc2C1", "note": "[Nepicastat_(hydrochloride)]", "synaptosome phagocytic index": 0.936},
      {"smiles": "CCc1c2c(nc3ccc(OC(=O)N4CCC(N5CCCCC5)CC4)cc13)-c1cc3c(c(=O)n1C2)COC(=O)[C@]3(O)CC", "note": "[Irinotecan_(hydrochloride_trihydrate)]", "synaptosome phagocytic index": 0.682},
      {"smiles": "C[N+](C)(C)CCO.[Cl-]", "note": "[Choline_(chloride)]", "synaptosome phagocytic index": 0.799},
      {"smiles": "O=C(c1ccc(F)cc1)N1CCC[C@H](c2nc(-c3ccc(F)cc3)no2)C1", "synaptosome phagocytic index": 0.938},
      {"smiles": "Cn1cc(-c2c[nH]c3ncnc(N4CCOCC4)c23)cc1C#N", "synaptosome phagocytic index": 1.32},
      {"smiles": "CCCCOc1ccc(C(=O)CCN2CCCCC2)cc1", "note": "[Dyclonine_(hydrochloride)]", "synaptosome phagocytic index": 0.68},
      {"smiles": "CC(=O)OCC(=O)[C@@]1(O)CC[C@H]2[C@@H]3CCC4=CC(=O)C=C[C@]4(C)[C@H]3[C@@H](O)C[C@@]21C", "note": "[Prednisolone_acetate]", "synaptosome phagocytic index": 0.605},
      {"smiles": "Cc1ccc(Nc2nccc(N(C)c3ccc4c(C)n(C)nc4c3)n2)cc1S(N)(=O)=O", "note": "[Pazopanib]", "synaptosome phagocytic index": 0.785},
      {"smiles": "CCN(CC)Cc1ccc2cc(COC(=O)Nc3ccc(C(=O)NO)cc3)ccc2c1", "note": "[Givinostat_(hydrochloride_monohydrate)]", "synaptosome phagocytic index": 0.482},
      {"smiles": "N#Cc1ccc(COC[C@H]2O[C@@H](n3c(NCc4ccc(Cl)c(Cl)c4)nc4c(N)ncnc43)[C@H](O)[C@@H]2O)cc1", "synaptosome phagocytic index": 0.479},
      {"smiles": "COc1cc2ncnc(Nc3ccc(F)c(Cl)c3)c2cc1NC(=O)/C=C/CN1CCCCC1", "note": "[Dacomitinib]", "synaptosome phagocytic index": 1.26}
    ]}
  ]
}
